# Experimental data published in the supplement of paper PMC6555819.
# What was measured:
# Assay in all cases: PBM binding z-score (relative to random genomic background probes); higher = stronger binding; sequences stand for … in GC…GCGATTGACAGCGTAGAATGAAGG
# [1] = system: FXR:RXRa (NR concentration 270 nM, RXRa partner concentration 90 nM)
# Outline: (§1)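 Binding buffer was PBS pH 7.4 with 2% milk, 0.02% Triton X-100, 1 mM DTT, 0.2 mg/mL BSA and 0.4 mg/ml salmon testes DNA. In it, ligand-free nuclear receptor dimers were incubated 1 h on custom Agilent 4×180K protein-binding microarrays carrying double-stranded probes. Antibodies against each partner (one per run) detected binding, and z-scores were calculated against random background probes after regression normalization of scanned fluorescence.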
# [2] = system: LXRa:RXRa (NR concentration 270 nM, RXRa partner concentration 90 nM)
# Outline: as §1
# [3] = system: LXRa homodimer (NR concentration 270 nM)
# Outline: as §1
# [4] = system: LXRb:RXRa (NR concentration 270 nM, RXRa partner concentration 90 nM)
# Outline: as §1
# [5] = system: LXRb homodimer (NR concentration 270 nM)
# Outline: as §1
# [6] = system: PPARa:RXRa (NR concentration 270 nM, RXRa partner concentration 90 nM)
# Outline: as §1
# [7] = system: PPARg:RXRa (NR concentration 180 nM, RXRa partner concentration 90 nM)
# Outline: as §1
# [8] = system: PPARg:RXRa 270nM:90nM, anti-RXR (NR concentration 270 nM, RXRa partner concentration 90 nM)
# Outline: as §1
# [9] = system: PPARg:RXRa 30nM:10nM, anti-RXR (NR concentration 30 nM, RXRa partner concentration 10 nM)
# Outline: as §1
# [10] = system: PPARg:RXRa 90nM:30nM, anti-RXR (NR concentration 90 nM, RXRa partner concentration 30 nM)
# Outline: as §1
# [11] = system: PPARg:RXRa DBDmut IVT, anti-RXR (DBD mutation: RXRa K156A/R161A, NR concentration 270 nM, RXRa partner concentration 90 nM)
# Outline: as §1
# [12] = system: PPARg:RXRa IVT, anti-PPARg (NR concentration 270 nM, RXRa partner concentration 90 nM)
# Outline: as §1
# [13] = system: PPARg DBDmut:RXRa IVT, anti-PPARg (DBD mutation: PPARg1 K132A/R137A, NR concentration 270 nM, RXRa partner concentration 90 nM)
# Outline: as §1
# [14] = system: PPARg DBDmut IVT, anti-PPARg (DBD mutation: PPARg1 K132A/R137A, NR concentration 270 nM)
# Outline: as §1
# [15] = system: PPARg homodimer (NR concentration 180 nM)
# Outline: as §1
# [16] = system: PXR:RXRa (NR concentration 270 nM, RXRa partner concentration 90 nM)
# Outline: as §1
# [17] = system: PXR homodimer (NR concentration 270 nM)
# Outline: as §1
# [18] = system: RARa:RXR (NR concentration 270 nM, RXRa partner concentration 90 nM)
# Outline: as §1
# [19] = system: RARa homodimer (NR concentration 270 nM)
# Outline: as §1
# [20] = system: RARb:RXRa (NR concentration 270 nM, RXRa partner concentration 90 nM)
# Outline: as §1
Sequence,PBM binding z-score [1],PBM binding z-score [2],PBM binding z-score [3],PBM binding z-score [4],PBM binding z-score [5],PBM binding z-score [6],PBM binding z-score [7],PBM binding z-score [8],PBM binding z-score [9],PBM binding z-score [10],PBM binding z-score [11],PBM binding z-score [12],PBM binding z-score [13],PBM binding z-score [14],PBM binding z-score [15],PBM binding z-score [16],PBM binding z-score [17],PBM binding z-score [18],PBM binding z-score [19],PBM binding z-score [20]
TGTAAAAGTTCAAAGGTAACGTAAGTATCCACAC,6.54,6.21,4.26,4.37,1.88,5.54,6.22,6.14,3.76,5.5,0.163,2.72,1.6,1.19,2.18,5.02,2.34,5.42,1.74,4.85
GCATATAGGTAATACAAGGTGAAAGCCCGATTGT,1.68,1.95,0.224,0.494,-0.242,1.56,1.34,1.08,0.375,0.952,4.04,3.27,1.21,0.358,0.757,0.437,-0.12,0.973,0.0827,0.234
CCTTACGGGTCAAGGGTATAGCACGGGTGGTACG,5.14,3.24,-0.107,2.59,-0.218,5.12,5.03,5.23,2.3,4.37,1.83,3.8,0.361,-0.594,3.73,2.9,-0.229,4.27,0.518,3.98
GATAGAGGGTCAAGGCCAGAGTACGCGTATTGAT,5.49,3.11,-0.2,2.76,-0.344,4.99,4.72,4.24,1.61,4.04,2.88,3.71,0.404,0.208,1.98,2.84,0.414,3.34,0.0585,4.12
TCATATAGGCAAATGCTAGGTGAAAGTCCGATCT,0.729,0.526,-0.00307,0.0683,-0.278,0.735,0.411,1.55,3.12,2.14,2.29,0.809,0.452,0.623,0.286,0.34,0.108,0.528,0.507,0.0925
GCATATAGGTAATACAAGGTGAAAGTACGATTGT,0.899,2.24,0.263,0.874,-0.16,1.82,1.98,1.86,0.776,1.17,3.58,3.44,1.47,0.563,0.701,0.648,0.0601,1.84,0.78,0.387
GCATCTAGGTAATACAAGGTGAAAGTCCGATTGT,1.09,1.15,0.539,0.383,-0.273,1.5,0.956,0.984,0.0503,0.572,4.35,3.42,0.512,0.835,0.218,0.368,-0.443,0.737,-0.154,0.5
CCTTACGGGTCACTCCAGGTTAGAGCATCGGAGT,4.5,6.91,0.78,4.42,0.148,4.23,3.19,3.7,0.828,2.54,2.67,3.37,-0.182,-0.0184,1.58,4.28,0.36,3.52,0.0194,3.64
TCTATTAGTTGAATGGCAACCGACGAGTCCGTTT,1.04,1.04,0.119,1.01,0.477,0.96,-0.00847,2.18,3.81,2.92,2.47,0.106,0.422,0.888,1.27,0.794,0.892,0.79,1.08,0.622
GTACCAAGGTGAACAGGTCGTTGATGAGTAGGCG,0.658,0.647,-0.308,0.422,-0.997,2.34,1.64,1.88,0.3,1.02,1.79,3,-0.0563,-0.667,0.811,0.437,-0.13,1.38,-0.00415,2.09
GGAACGAGGGCATTCGAGATGATAGCATGGCGAT,0.866,0.444,-0.191,-0.035,-0.591,1.38,1.36,0.68,0.253,0.521,2.56,2.34,-0.145,-0.476,-0.199,0.623,0.0214,0.232,-0.236,1.72
GCTTGTAGATCAAGGTTAAGACAGACTAAGCTAA,0.188,0.807,-0.318,0.486,-0.279,1.61,1.25,2.16,0.803,1.8,1.75,1.34,0.667,-0.149,0.0438,0.721,-0.263,0.922,-0.104,0.893
GGAACGACGGCATTCGAGTTGATAGCATGGCGAT,-0.557,-0.773,-0.583,-0.948,-1.04,-0.735,0.532,-0.612,-0.766,-0.917,-0.236,-0.897,-0.871,-0.489,-1.13,-0.589,-0.529,-0.766,-0.761,-1.24
TCAGGCAGGTGAAGGTAACTCAGGTACGCAGTCG,0.263,1.12,-0.208,0.558,-0.936,0.851,0.226,1.2,2.13,1.73,1.55,1.14,-0.774,-0.917,0.554,0.0794,-0.029,0.355,-0.103,0.92
CAAACTAGGACACAGAGGTCAAAGTCCGTGCGTA,5.53,5.78,6.08,5.13,1.79,5.73,6.63,5.99,3.64,5.73,6.49,6.69,3.32,2.78,5.68,6.16,7.13,6.38,1.48,4.28
CGCACTAGGTCAGAACAGGACAGTGAAGGATGAT,1.58,1.02,-0.057,0.629,-0.258,2.67,4.7,4.2,1.63,3.24,7.11,7.1,0.649,0.931,1.4,1.07,0.443,1.39,0.474,3.02
CCTAGCTGGTCAAGGTCACACACGCTATAGGTAC,4.92,3.91,1.74,3.43,0.392,4.23,2.76,3.05,0.699,1.94,1.88,2.8,0.834,0.076,3.15,4.03,1.43,4.64,2.61,3.99
ATCGAAAGGTCGACGTGAGTATAGAGAAAGGGAA,3.97,3.07,-0.0365,2.39,0.422,4.06,2.45,2.9,1.04,2.13,-0.328,1.19,1.19,0.607,0.972,2.21,0.153,2.94,-0.0772,3.82
CGTCCAAGGTCAGAGAGGTCAGTAAATGCCGAGT,5.8,4.99,3.02,4.55,0.428,4.81,3.48,4.16,1.04,2.7,2.74,3.23,0.177,0.266,4.38,5.96,12,5.41,1.88,5.28
TTACCAAGGTGAGCTGAGGTAGTTGATCCAACTC,-0.711,-0.48,-0.742,-0.743,-1.03,0.16,-0.149,-0.0423,-0.136,-0.391,0.816,1.21,0.143,-0.469,-1.15,0.018,-0.878,1.14,-0.894,0.883
TGTCAAAGTTCACAGGTAACGTAAGTATCCACAC,6.59,5.87,3.37,4.04,1.49,6.02,8.64,7.43,5.54,7.12,0.161,4.5,1.61,1.53,2.45,4.48,2.4,3.92,1.08,5.05
TATACAGGGTCAGAGGCCAGAGTACGAATGTCGA,4.14,3.96,0.791,2.95,1.8,4.29,5.34,5.19,3.23,4.52,1.65,3.65,2.26,1.28,2.24,2.83,0.79,3.74,1.13,3.72
CCTACTGGGCCATCAGGTTATTGATATCAACGTT,0.0751,-0.156,0.178,0.293,-0.502,0.918,1.23,1.98,0.473,1.4,4.67,4.48,0.284,0.0128,0.249,-0.153,-0.0218,-0.124,0.0589,0.589
ACTATTAGTTGAATTAGGGCAACCGATACGACGC,0.466,-0.0406,0.224,-0.00259,0.376,1.19,1.47,1.12,0.71,1.04,2.66,3.69,1.92,1.76,1.34,-0.0416,0.205,0.264,1.47,0.87
GGAACGAGGGCAACTTGATAGCAGAGTTTGATGG,0.815,0.375,-0.472,0.468,-0.203,1.53,1.63,1.28,-0.0805,0.883,4.45,3.29,0.236,0.0207,0.796,0.872,0.418,0.629,0.251,2.72
TAGCCTAGGTCAGATCGGGCCAGTATTCGCTATA,2.53,1.19,-0.155,0.7,-0.147,1.71,0.0951,0.687,-0.284,-0.025,0.568,1.66,-0.683,-1.02,0.109,1.28,-0.946,0.894,-0.762,3.14
CCAACTGGGCCAAAGGTCATTGATTCCAATGCTC,4.93,4.78,3.93,4.85,0.383,6.66,12.4,10.4,10.8,11.4,5.49,7,0.378,1.89,3.57,5.33,1.49,6.04,0.958,4.35
AGAACGAGGGCACGCTGAGTTAATAGCAGAGTAG,0.956,0.697,-0.612,0.378,-1.03,1.99,2.22,1.65,0.0968,1.08,4.13,3.9,-0.114,0.0711,0.0693,1.38,-0.237,0.718,-0.564,2.52
